{"source": "PubChem BioAssay (NCI)", "note": "“And” between values parts separate entries of the source, which are not always exact repeats. Identical values can stand only once. About 83,000 compounds went through this panel and 20% of them were active in at least one assay; those are over-represented in the sample as a whole.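 Percent growth is the endpoint: 0 to 100 indicates growth inhibition (40 means 60% inhibition), 0 means no net growth, and negative values indicate cell death.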 Values without a mark were called inactive. The source made the active and inactive calls. The calls were made as follows: active = growth percent below 10; inactive = the rest."}
{"tested_on": "HL-60(TB) leukemia", "experiment": "NCI-60 one-dose screen, 48 h (100 = growth as untreated, 0 = no growth, -100 = all killed)", "conditions": "10 µM unless noted"}
{"molecule": "O=C(Nc1ccc(Br)cc1F)c1cc(Cl)ccc1O", "growth": "-42.4% (active)"}
{"molecule": "Br/C(=N\\Nc1nn[nH]n1)c1ccccc1", "growth": "103%"}
{"molecule": "O=C(NCCO)c1cccnc1", "growth": "97.1%"}
{"molecule": "COc1ccc(N2CCC(=O)NC2=S)cc1", "growth": "101%"}
{"molecule": "CN(C)CCCOc1ccccc1NC1=C(Cl)C(=O)C(Nc2ccccc2OCCCN(C)C)=C(Cl)C1=O", "growth": "-33.1% (active)"}
{"molecule": "CCN1C(=O)N(CC)C2C1NN=c1s/c(=C\\c3ccc(Cl)cc3Cl)c(=O)n12", "note": "(stereo not given)", "growth": "-52.1% (active)"}
{"molecule": "CN1CCN(C2=Nc3ccccc3Oc3ccc(Cl)cc32)CC1", "growth": "91.8%"}
{"molecule": "NC1=NCc2nc3ccccc3c(=O)n2C1", "growth": "90.9%"}
{"molecule": "CCOC(=O)c1ccc2[nH]c(O)c(C(=Nc3ccc(N(C)C(=O)CN4CCN(C)CC4)cc3)c3ccccc3)c2c1", "growth": "-52.6% (active)"}
{"molecule": "Clc1ccc(-c2nnc(COc3ccc(C4=NNC(c5ccco5)C4)cc3)o2)cc1", "note": "(stereo not given)", "growth": "79.6%"}
{"molecule": "COc1ccc(/C(C)=N/NC(=O)c2ccc(S(C)(=O)=O)cc2)cc1OC", "growth": "50.9%"}
{"molecule": "O=C(C[n+]1ccccc1)c1ccc2ccccc2c1", "growth": "101%"}
{"molecule": "NC(=S)Cc1ccccc1", "growth": "99.1%"}
{"molecule": "COc1ccc(Cc2cc(-c3ccccc3)nn(Cc3ccccc3)c2=O)cc1OC", "growth": "25.8%"}
{"molecule": "O=C(CSc1nnc(-c2ccc(NC(=O)c3cccnc3)cc2)o1)N[C@@H](Cc1ccc(O)cc1)C(=O)O", "growth": "99.4%"}
{"molecule": "N#CC1=C(N)Oc2ccc3ccccc3c2C1c1ccccc1", "note": "(stereo not given)", "growth": "2.02% (active)"}
{"molecule": "COc1ccc(C(=O)c2no[n+]([O-])c2C(=O)c2ccc(OC)cc2)cc1", "growth": "-79.7% (active)"}
{"molecule": "CCS/C(Nc1ccccc1)=C(\\C#N)C(=O)N/N=C/c1ccc(Cl)cc1Cl", "growth": "-31.4% (active)"}
{"molecule": "NS(=O)(=O)OCC1OC(n2cnc3cncnc32)C(O)C1O", "note": "(stereo not given)", "growth": "37.8% [0.1 µM] and 27.5% [0.1 µM]"}
{"molecule": "O=C1c2ccc3c4c5ccc(c24)C(=O)N1CCCOCCCCOCCCNCc1ccc(cc1)CNCCCOCCCCOCCCN(C3=O)C5=O", "growth": "-61.1% (active)"}
{"molecule": "O=C(OCc1ncc(-c2ccc(C(F)(F)F)cc2)c(NC2CCCCCC2)n1)c1c(F)c(F)c(F)c(F)c1F", "growth": "27.5%"}
{"molecule": "COC(=O)c1c2c(c(C)[n+]([O-])c1C)C(=O)C(NCc1ccc(O)cc1)=CC2=O", "growth": "-8.85% (active)"}
{"molecule": "NC(=O)Cc1nc(O)cc(=O)[nH]1", "growth": "87.4%"}
{"molecule": "COc1ccc(/C=C/C(=O)c2c(C)nc3ccccc3c2/C=C/c2ccccc2)c(OC)c1", "growth": "66.7%"}
{"molecule": "CCOC(=O)C#Cc1c(C(=O)OCC)nnn1[C@@H]1O[C@H](CO)[C@H]2OC3(CCCCC3)O[C@H]21", "growth": "52.8%"}
{"molecule": "Cc1ccc(C(=O)/C(=C/c2ccc([N+](=O)[O-])cc2)S(=O)Cc2ccccc2)cc1", "note": "(stereo not given)", "growth": "36.8%"}
{"molecule": "CCn1cnc(C[C@H](NC(=O)[C@@H](NC(=O)Nc2cc(C(F)(F)F)cc(C(F)(F)F)c2)C(C)(C)C)C(=O)OC)c1", "growth": "-71.5% [100 µM] (active)"}
{"molecule": "Cc1nn(Cc2ccccc2)cc1C(=O)Nc1sc2c(c1C(N)=O)CCC(=O)C2", "growth": "-4.39% (active)"}
{"molecule": "CN1CCN(c2nc(-c3cccc4ccccc34)nc3sc4c(c23)CCCCCC4)CC1", "growth": "91.6%"}
{"molecule": "O=C(N/N=C1\\c2ccccc2-c2cccc(C(=O)O)c21)c1ccc(O)cc1", "growth": "103%"}
{"molecule": "Cc1ccc(C(=O)N2C/C(=C/c3ccccc3)C(=O)/C(=C/c3ccccc3)C2)cc1", "growth": "73.7%"}
{"molecule": "O=C(O)CNC1=C(Cl)C(=O)c2ccccc2C1=O", "growth": "122%"}
{"molecule": "C/C(=N\\NC(N)=S)c1nc2ccc(Cl)cc2[nH]1", "growth": "29.5%"}
{"molecule": "CCCCCCCC[Si](OCC)(OCC)OCC", "growth": "94.3%"}
{"molecule": "CCOC(=O)c1sc2ncc(-c3ccc(C)cc3)n2c1C", "growth": "75.4%"}
{"molecule": "COc1cc(OCc2cccc(Br)c2C)cc(OC)c1C=O", "growth": "92.6%"}
{"molecule": "C[n+]1ccc(Nc2ccc(NC(=O)c3ccc(Nc4cc[n+](C)c5ccc(N)cc45)cc3)cc2)cc1", "growth": "82.3%"}
{"molecule": "COc1ccc(-c2nn(-c3cccc(Cl)c3)cc2C=C(C#N)C#N)cc1", "growth": "-36.7% (active)"}
{"molecule": "CNC(=O)c1cc(Oc2ccc(CC(=O)Nc3cc(C(C)(C)C)cn3C)cc2)ccn1", "growth": "77.5%"}
{"molecule": "O=c1oc2ccc([N+](=O)[O-])cc2cc1Br", "growth": "105%"}
